From PubChem BioAssay (NCATS)
Values joined by “and” are separate entries in the source; they are usually repeats but may differ in a detail not shown here. Equal entries are not always repeated. Records with an inconclusive call do not appear. Active and inactive are the calls of the source. Unless noted, the call rests on the fitted dose curve; in most records, active means well fitted curve in the direction sought with a large enough effect; inconclusive means small, poorly fitted or top-dose-only effect, or another doubt; inactive means no such curve, though single readings can be large; an effect the other way counts as inactive or inconclusive.

Columns and labels:
[1] = AP1 Signaling Pathway (AID 357; active means well fitted curve in either direction with a large enough effect, not every such curve was filed as active;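 further: ME-180 reporter cells stimulated with EGF at its EC50 level; on the % scale 0 is the no-effect control and ±100 the full control effect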); conditions: ME-180 AP-1-bla reporter, EGF-induced, beta-lactamase ratio, 5 h
Procedure, shortened: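 Beta-lactamase reporter under AP-1 response element, ME-180 background. Stimulus: EC50 EGF. Compound exposure 5 h, 37 °C. Detection: CCF4, 2.5 h RT, 460/530 nm. Values: AC50 from titration.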

[2] = NFAT Signaling Pathway (AID 444; active means well fitted curve in either direction with a large enough effect, not every such curve was filed as active;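 further: carbachol stimulus at about its EC50 of 1 µM final; on the % scale 0 is the no-effect control and ±100 the full control effect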); conditions: Jurkat NFAT-bla M1, carbachol, beta-lactamase ratio, 5 h
Procedure, shortened: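 Jurkat cells carrying an NFAT-driven β-lactamase reporter and co-transfected muscarinic M1 receptor were treated with compound plus carbachol (1 uM final, an EC50 level) for 5 h at 37 °C. CCF4 loading followed for 1 h at RT; 460/530 nm ratio gave %activity.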

[3] = Stat Signaling Pathway (AID 446; active means well fitted curve in either direction with a large enough effect, not every such curve was filed as active;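 further: ME-180 cervical cancer cells given 40 pM IL-6 alongside compound; SIE-controlled beta-lactamase reporter measured as 460/530 nm FRET emission ratio; on the % scale 0 is the no-effect control and ±100 the full control effect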); conditions: ME-180 (cervical carcinoma) SIE beta-lactamase reporter, IL-6 stimulated, 5 h
Procedure, shortened: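 FRET read-out (405 nm excitation, 460/530 nm emission) of a beta-lactamase reporter under a STAT-inducible element in ME-180 cervical carcinoma cells. Cells with compound receive 40 pM IL-6 for 5 h. Values are normalised to AC90 stimulation and AC90 JAK-inhibitor controls.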

[4] = target: Glucocorticoid receptor (Homo sapiens) (UniProt P04150); experiment: GR-EFC Redistribution (AID 451; calls by dose curve; further: potency means the concentration at half of the fitted maximal effect); conditions: CHO-K1 GR-EFC translocation, beta-gal luminescence, 2 h
Chain of Glucocorticoid receptor (Homo sapiens) (P04150 whole entry, looked up, the tested form may be a part): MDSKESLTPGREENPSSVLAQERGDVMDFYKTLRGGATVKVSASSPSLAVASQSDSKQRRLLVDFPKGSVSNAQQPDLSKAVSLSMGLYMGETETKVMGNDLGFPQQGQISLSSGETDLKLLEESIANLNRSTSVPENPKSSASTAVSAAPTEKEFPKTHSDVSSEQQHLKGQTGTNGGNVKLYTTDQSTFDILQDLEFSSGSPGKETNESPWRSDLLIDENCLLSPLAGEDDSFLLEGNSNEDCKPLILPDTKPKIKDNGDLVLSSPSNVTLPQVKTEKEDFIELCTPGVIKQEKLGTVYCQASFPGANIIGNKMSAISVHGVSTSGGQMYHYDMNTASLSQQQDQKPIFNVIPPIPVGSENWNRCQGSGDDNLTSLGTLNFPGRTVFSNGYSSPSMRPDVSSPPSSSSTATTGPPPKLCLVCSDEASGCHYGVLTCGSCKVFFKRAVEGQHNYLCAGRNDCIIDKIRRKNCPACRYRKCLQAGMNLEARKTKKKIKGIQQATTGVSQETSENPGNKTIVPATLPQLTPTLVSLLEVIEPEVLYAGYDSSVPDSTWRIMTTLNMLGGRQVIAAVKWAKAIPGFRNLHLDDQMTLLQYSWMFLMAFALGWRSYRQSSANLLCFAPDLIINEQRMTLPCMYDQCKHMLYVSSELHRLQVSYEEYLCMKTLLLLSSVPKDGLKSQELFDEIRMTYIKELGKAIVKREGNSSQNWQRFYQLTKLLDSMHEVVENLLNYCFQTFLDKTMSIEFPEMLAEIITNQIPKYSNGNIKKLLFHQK
Procedure, shortened: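 CHO-K1 cells stably expressing nuclear-localized β-gal enzyme acceptor and GR fused C-terminally to the enzyme donor fragment; ligand-driven nuclear translocation restores β-gal by complementation. Compounds titrated up to 46 uM final, 2 h at 37 °C; luminescence read.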

[5] = target: Mitogen-activated protein kinase 10 (Mus musculus) (UniProt Q61831); experiment: JNK3 AlphaScreen Assay (AID 530; active means well fitted curve in either direction with a large enough effect, not every such curve was filed as active;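 further: kinase came from lysate of stimulated human HepG2 cells; signal reports phosphorylation of biotinylated GST-cJun 1-79 at Ser73 with 10 µM ATP; on the % scale 0 is the no-effect control and ±100 the full control effect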); conditions: JNK3 lysate, c-Jun phosphorylation; series mostly up to 57.1 µM
Procedure, shortened: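 Phosphorylation of biotinylated GST-cJun(1-79) at Ser73 is measured by AlphaScreen proximity luminescence. Enzyme is JNK3 in HepG2 lysates activated with interleukin-1beta and tumor necrosis factor alpha; ATP is 10 uM final.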

[6] = target: 3',5'-cyclic-AMP phosphodiesterase 4B (Homo sapiens) (UniProt Q07343); experiment: qHTS Assay for Inhibitors of PDE-IV (AID 607; active means well fitted activation curve with a large enough effect in the main read-out, with a control signal flat, not every such curve was filed as active; further: % of control where 0% means no effect); conditions: HEK293 ACTOne CNG channel cells, membrane potential fluorescence; series mostly up to 22.9 µM
Chain of 3',5'-cyclic-AMP phosphodiesterase 4B (Homo sapiens) (Q07343 whole entry, looked up): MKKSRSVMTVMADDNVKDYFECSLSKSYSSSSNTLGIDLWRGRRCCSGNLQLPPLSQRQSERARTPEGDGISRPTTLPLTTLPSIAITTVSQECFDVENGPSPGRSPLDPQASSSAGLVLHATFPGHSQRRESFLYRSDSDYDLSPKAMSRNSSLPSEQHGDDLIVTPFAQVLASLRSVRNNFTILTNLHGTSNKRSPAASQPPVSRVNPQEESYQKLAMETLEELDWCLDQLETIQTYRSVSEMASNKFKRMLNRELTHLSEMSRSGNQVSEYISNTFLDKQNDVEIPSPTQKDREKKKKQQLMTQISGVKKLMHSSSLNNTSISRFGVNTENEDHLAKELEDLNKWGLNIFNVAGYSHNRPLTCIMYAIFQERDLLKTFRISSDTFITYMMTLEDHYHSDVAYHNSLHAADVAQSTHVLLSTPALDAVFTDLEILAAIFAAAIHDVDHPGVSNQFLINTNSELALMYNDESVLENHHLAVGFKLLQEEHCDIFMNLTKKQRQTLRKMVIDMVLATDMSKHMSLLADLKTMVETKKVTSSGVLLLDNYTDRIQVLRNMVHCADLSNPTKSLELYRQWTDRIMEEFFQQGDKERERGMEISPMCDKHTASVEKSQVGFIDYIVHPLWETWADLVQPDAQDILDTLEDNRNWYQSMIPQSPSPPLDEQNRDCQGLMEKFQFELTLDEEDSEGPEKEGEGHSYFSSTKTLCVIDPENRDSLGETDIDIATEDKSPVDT
Procedure, shortened: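 Cell-based read-out of cAMP via a modified cyclic nucleotide-gated channel and membrane potential dye (535/590 nm) in HEK293 cells expressing PDE4 endogenously. Compounds tested up to 22.9 uM final; 100 uM RO 20-1724 reference.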

[7] = qHTS Assay for Lipid Storage Modulators (AID 1519; calls by dose curve); conditions: Drosophila S3 cells, BODIPY lipid droplet/cell ratio, laser cytometry, cells loaded with oleic acid; for activity change, negative = inhibition: at 25.7 µM (top of the series)
Procedure, shortened: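 Cells seeded at 5,000 per well were treated with compounds over a concentration series and loaded with oleic acid (400 uM, as added). Lipid droplet fluorescence (488 nm excitation, 500-530 nm channel) was read by laser-scanning cytometry and normalized to 20 uM Triacsin C.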

[8] = target: ATP-dependent 6-phosphofructokinase (Trypanosoma brucei brucei) (UniProt O15648); experiment: qHTS Assay to Find Inhibitors of T. brucei phosphofructokinase: hit validation (AID 492961); conditions: T. brucei PFK, ADP-Glo luminescence; series mostly up to 24.3 µM
Chain of ATP-dependent 6-phosphofructokinase (Trypanosoma brucei brucei) (O15648 whole entry, looked up): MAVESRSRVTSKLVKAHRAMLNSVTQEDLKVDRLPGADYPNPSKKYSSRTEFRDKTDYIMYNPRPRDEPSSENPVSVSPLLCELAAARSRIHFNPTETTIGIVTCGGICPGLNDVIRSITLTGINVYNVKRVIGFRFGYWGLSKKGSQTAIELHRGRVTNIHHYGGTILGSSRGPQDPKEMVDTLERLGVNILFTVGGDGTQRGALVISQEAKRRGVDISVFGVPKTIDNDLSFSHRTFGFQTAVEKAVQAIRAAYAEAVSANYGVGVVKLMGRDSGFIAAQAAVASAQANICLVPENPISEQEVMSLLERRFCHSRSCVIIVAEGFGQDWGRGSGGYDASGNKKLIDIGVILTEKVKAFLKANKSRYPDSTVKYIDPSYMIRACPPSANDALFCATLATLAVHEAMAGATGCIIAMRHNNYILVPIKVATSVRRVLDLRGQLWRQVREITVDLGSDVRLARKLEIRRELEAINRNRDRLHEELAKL
Procedure, shortened: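 PFK 1.25 nM, F6P 0.5 mM, ATP 0.1 mM, MgCl2 5 mM, 0.1 M TEA pH 8.0, Tween20 0.01%, BSA 0.1%; 45 min RT. ADP-Glo two-step detection, luminescence. qHTS titration; curve fitting with curve-class categorization.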

[9] = target: Ubiquitin carboxyl-terminal hydrolase 1 (Homo sapiens) (UniProt O94782); experiment: Inhibitors of USP1/UAF1: Pilot qHTS (AID 504865); conditions: purified USP1/UAF1, Ub-rhodamine cleavage fluorescence; series mostly up to 54.9 µM;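 further: rhodamine fluorescence freed from ubiquitin-rhodamine substrate followed over time; top concentration of the series differs between compounds; on the % scale 0 is the no-effect control and ±100 the full control effect; nearly all actives have a fitted effect of over 35% in size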
Chain of Ubiquitin carboxyl-terminal hydrolase 1 (Homo sapiens) (O94782 whole entry, looked up): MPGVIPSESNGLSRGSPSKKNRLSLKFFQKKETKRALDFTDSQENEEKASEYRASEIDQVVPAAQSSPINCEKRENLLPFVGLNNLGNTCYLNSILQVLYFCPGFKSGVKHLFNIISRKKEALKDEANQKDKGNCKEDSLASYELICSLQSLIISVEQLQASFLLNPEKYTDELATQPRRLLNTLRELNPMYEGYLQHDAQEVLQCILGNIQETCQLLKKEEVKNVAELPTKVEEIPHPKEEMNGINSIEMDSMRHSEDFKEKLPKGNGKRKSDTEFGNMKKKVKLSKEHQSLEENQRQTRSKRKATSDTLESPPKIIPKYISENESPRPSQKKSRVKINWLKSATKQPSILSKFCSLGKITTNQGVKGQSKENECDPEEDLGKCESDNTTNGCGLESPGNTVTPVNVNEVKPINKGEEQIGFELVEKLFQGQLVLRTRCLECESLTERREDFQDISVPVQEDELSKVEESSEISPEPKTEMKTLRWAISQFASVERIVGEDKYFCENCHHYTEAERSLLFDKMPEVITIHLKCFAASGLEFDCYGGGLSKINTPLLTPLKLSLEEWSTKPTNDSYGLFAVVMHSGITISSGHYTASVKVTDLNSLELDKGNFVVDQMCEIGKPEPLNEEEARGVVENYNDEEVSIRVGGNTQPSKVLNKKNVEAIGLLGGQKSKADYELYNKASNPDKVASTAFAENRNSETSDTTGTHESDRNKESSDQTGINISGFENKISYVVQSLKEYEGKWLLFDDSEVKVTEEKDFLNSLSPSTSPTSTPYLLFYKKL
Procedure, shortened: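 Enzyme-free wells gave the negative control, while test wells held 1nM USP1/UAF1 preincubated with compound for 15 min at room temperature. Ub-Rho at 150nM final started the reaction, and fluorescence at 480/540 nm was recorded kinetically.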

[10] = target: Luciferin 4-monooxygenase (Photinus pyralis) (UniProt P08659); experiment: Biochemical firefly luciferase enzyme assay for NPC (AID 624030);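 further: purified P. pyralis luciferase at 10 nM with luciferin and ATP substrate; 0% = DMSO and -100% = full luciferase inhibition by PTC124 control; nearly all actives have a fitted effect of over 70% in size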; conditions: purified P. pyralis luciferase, luminescence, 5 min; series mostly up to 58.6 µM
Chain of Luciferin 4-monooxygenase (Photinus pyralis) (P08659 whole entry, looked up): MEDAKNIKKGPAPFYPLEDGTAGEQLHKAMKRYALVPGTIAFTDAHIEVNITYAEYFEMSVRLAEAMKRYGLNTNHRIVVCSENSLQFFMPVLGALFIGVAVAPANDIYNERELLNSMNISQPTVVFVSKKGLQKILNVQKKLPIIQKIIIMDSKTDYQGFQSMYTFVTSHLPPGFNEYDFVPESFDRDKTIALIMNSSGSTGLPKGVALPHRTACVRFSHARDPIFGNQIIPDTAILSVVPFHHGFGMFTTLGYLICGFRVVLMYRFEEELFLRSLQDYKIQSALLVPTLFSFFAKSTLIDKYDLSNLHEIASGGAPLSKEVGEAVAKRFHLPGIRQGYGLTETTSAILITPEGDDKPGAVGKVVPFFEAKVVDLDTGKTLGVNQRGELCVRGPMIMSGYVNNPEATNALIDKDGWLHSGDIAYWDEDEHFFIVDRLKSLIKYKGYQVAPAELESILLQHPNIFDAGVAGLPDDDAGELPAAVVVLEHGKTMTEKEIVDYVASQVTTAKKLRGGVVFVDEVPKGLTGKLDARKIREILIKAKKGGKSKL
Procedure, shortened: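 Counter-screen for direct inhibition of the luciferase enzyme by approved-drug library compounds, run at 10 nM enzyme in 50 mM Tris acetate (final). Luminescence was read within 5 min of enzyme-buffer addition and normalized to PTC124 versus DMSO (0%).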

[11] = qHTS profiling for inhibitors of Plasmodium falciparum proliferation (AID 504749); further: nearly all actives have a fitted effect of over 60% in size; further: potency means the concentration at half of the fitted maximal effect;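 on activity, negative = inhibition: 0% = DMSO vehicle and full inhibition = artemisinin control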; conditions: P. falciparum in erythrocytes, SYBR Green DNA, 72 h
Procedure, shortened: (§1)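 Quantitative HTS: compounds pinned into medium, infected erythrocytes added (0.3% parasitemia, 2.5% hematocrit), 72 h culture at 37 C under 5% CO2. Saponin/Triton lysis with SYBR Green I, overnight RT, then fluorescence read.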

CP238 = experiment: as above; conditions: P. falciparum in erythrocytes, SYBR Green DNA, 72 h; series mostly up to 12.8 µM
Procedure, shortened: as §1

CP262 = experiment: as above; conditions: P. falciparum in erythrocytes, SYBR Green DNA, 72 h; series mostly up to 12.8 µM
Procedure, shortened: as §1

CP325 = experiment: as above; conditions: P. falciparum in erythrocytes, SYBR Green DNA, 72 h; series mostly up to 12.8 µM
Procedure, shortened: as §1

ECU = experiment: as above; conditions: P. falciparum in erythrocytes, SYBR Green DNA, 72 h; series mostly up to 12.8 µM
Procedure, shortened: as §1

FAB9 = experiment: as above; conditions: P. falciparum in erythrocytes, SYBR Green DNA, 72 h; series mostly up to 12.8 µM
Procedure, shortened: as §1

HB3 = experiment: as above; conditions: P. falciparum in erythrocytes, SYBR Green DNA, 72 h; series mostly up to 12.8 µM
Procedure, shortened: as §1

JCK = experiment: as above; conditions: P. falciparum in erythrocytes, SYBR Green DNA, 72 h; series mostly up to 12.8 µM
Procedure, shortened: as §1

[12] = target: Glucocorticoid receptor (Homo sapiens) (UniProt P04150); experiment: GR-GFP Redistribution (AID 450;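 active means compounds whose dose series gives a full or clear partial fitted curve of increased nuclear translocation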; further: potency means the concentration at half of the fitted maximal effect); conditions: U2OS GR-GFP nuclear translocation, laser cytometry, 2 h
[13] = target: Cytochrome P450 1A2 (Homo sapiens) (UniProt P05177); experiment: p450-cyp1a2 (AID 410; calls by dose curve;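 further: -100% = full effect of reference inhibitor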); conditions: recombinant CYP1A2, luciferin-ME demethylation, luminescence; series mostly up to 57 µM
Chain of Cytochrome P450 1A2 (Homo sapiens) (P05177 whole entry, looked up): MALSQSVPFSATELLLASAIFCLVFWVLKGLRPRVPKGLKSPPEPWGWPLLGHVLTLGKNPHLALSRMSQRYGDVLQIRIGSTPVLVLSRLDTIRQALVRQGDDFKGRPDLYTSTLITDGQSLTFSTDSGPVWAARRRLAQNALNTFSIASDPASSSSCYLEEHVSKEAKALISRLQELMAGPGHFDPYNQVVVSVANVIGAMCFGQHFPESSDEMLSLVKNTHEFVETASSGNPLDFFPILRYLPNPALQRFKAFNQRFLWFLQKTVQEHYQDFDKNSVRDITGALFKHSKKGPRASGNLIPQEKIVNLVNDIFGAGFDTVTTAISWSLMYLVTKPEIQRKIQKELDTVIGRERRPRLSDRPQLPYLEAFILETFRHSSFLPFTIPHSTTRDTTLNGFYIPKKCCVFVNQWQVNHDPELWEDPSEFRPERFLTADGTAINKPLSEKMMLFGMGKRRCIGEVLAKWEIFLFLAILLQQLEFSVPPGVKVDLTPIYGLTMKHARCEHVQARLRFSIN
Procedure, shortened: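 Luminescent demethylation readout: Luciferin-ME (100uM, equal to Km) turned over by 20nM CYP1A2 for 60 min at room temperature after NADPH regeneration addition, following 10 min compound preincubation. Normalization used 57 uM furafylline as full inhibition.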

[14] = measured here: cell count channel max response
[15] = measured here: lipid channel max response

CCN(CC)CCC[C@H](C)Nc1ccnc2cc(Cl)ccc12
-15.4%: max response [7, 14]
-16%: max response [7, 15]
inactive: activity change, negative = inhibition ([1]; at 17.2 µM (top of the series)) 13.4% | activity change, negative = inhibition ([1]; at 38 µM (top of the series)) 1.88% | activity change, negative = inhibition ([2]; at 17.2 µM (top of the series)) -9.2% | activity change, negative = inhibition ([2]; at 38 µM (top of the series)) -24.9% | activity, negative = inhibition ([3]; at 17.2 µM (top of the series)) 3.07% | activity, negative = inhibition ([3]; at 38 µM (top of the series)) 15.2% | Potency [4] > 46 µM and > 20.6 µM | Potency [5] | Potency [6] | activity change, negative = inhibition [7] -0.708% | outcome [8] | Potency [9] | outcome [10]
active: Potency ([11]; parasite line A) 0.158 µM | Potency ([11]; parasite line B) 0.316 µM | Potency (CP238) 10 µM | Potency (CP262) 2.39 µM | Potency (CP325) 7.57 µM | Potency (ECU) 2.24 µM | Potency (FAB9) 0.141 µM | Potency (HB3) 0.316 µM | Potency (JCK) 10 µM

COCCc1ccc(OC[C@H](O)CNC(C)C)cc1
10.9%: max response [7, 14]
inactive: activity change, negative = inhibition ([1]; at 17.2 µM (top of the series)) 15.8% | activity change, negative = inhibition ([1]; at 38 µM (top of the series)) 13.6% | activity change, negative = inhibition ([2]; at 17.2 µM (top of the series)) 1.88% | activity change, negative = inhibition ([2]; at 38 µM (top of the series)) -1.17% | activity, negative = inhibition ([3]; at 17.2 µM (top of the series)) -1.97% | activity, negative = inhibition ([3]; at 38 µM (top of the series)) 13.4% | Potency [12] > 46 µM and > 20.6 µM | Potency [4] > 46 µM and > 20.6 µM | Potency [5] | Potency [6] | activity change, negative = inhibition [7] 1.2% | outcome [8] | Potency [9] | outcome [10] | activity, negative = inhibition ([11]; at 28.7 µM (top of the series), parasite line A) 13.1% | activity, negative = inhibition ([11]; at 28.7 µM (top of the series), parasite line B) 3.39% | Potency (CP238) | Potency (CP262) | Potency (CP325) | Potency (ECU) | Potency (FAB9) | Potency (HB3) | Potency (JCK)
11.2%: max response [7, 15]

CC(=O)O[C@@H](C)C[N+](C)(C)C
-4.64%: max response [7, 15]
inactive: activity change, negative = inhibition ([1]; at 17.2 µM (top of the series)) 20.9% | activity change, negative = inhibition ([1]; at 38 µM (top of the series)) 13.8% | Potency [13] | activity, negative = inhibition ([3]; at 17.2 µM (top of the series)) -1.77% | activity, negative = inhibition ([3]; at 38 µM (top of the series)) 30.8% | Potency [4] > 46 µM and > 20.6 µM | Potency [5] | activity change, negative = inhibition [7] -1.12% | outcome [8] | Potency [9] | outcome [10] | activity, negative = inhibition ([11]; at 12.8 µM (top of the series), parasite line A) 0.161% | activity, negative = inhibition ([11]; at 12.8 µM (top of the series), parasite line B) 7.9% | Potency (CP238) | Potency (CP262) | Potency (CP325) | Potency (ECU) | Potency (FAB9) | Potency (HB3) | Potency (JCK)
-2.61%: max response [7, 14]

CC(=O)[C@@H]1CC[C@@H]2[C@@H]3CCC4=CC(=O)CC[C@@]4(C)[C@H]3CC[C@]21C
-9.33%: max response [7, 14]
-17.9%: max response [7, 15]
inactive: activity change, negative = inhibition ([1]; at 17.2 µM (top of the series)) 2.95% | activity change, negative = inhibition ([1]; at 38 µM (top of the series)) 10.7% | Potency [13] | activity change, negative = inhibition ([2]; at 17.2 µM (top of the series)) -20.4% | activity change, negative = inhibition ([2]; at 38 µM (top of the series)) -21.5% | activity, negative = inhibition ([3]; at 17.2 µM (top of the series)) -0.332% | activity, negative = inhibition ([3]; at 38 µM (top of the series)) 9.04% | Potency [5] | Potency [6] | activity change, negative = inhibition [7] -4.74%
